Consider 43 sequences from publication PMC7819943, “Rice protein-binding microarrays: a tool to detect cis-acting elements near promoter regions in rice”.

Over roughly 39,000 sequences, “fluorescence intensity (a.u.)” has its median near 4,300; the highest 2% begin near 39,000. Shown is part of a subset that was picked to be rich in the highest values.

The target in the assay is T1, OsSMF1 (Oryza sativa, UniProt Q6ZLB0 1-436).
T1 sequence: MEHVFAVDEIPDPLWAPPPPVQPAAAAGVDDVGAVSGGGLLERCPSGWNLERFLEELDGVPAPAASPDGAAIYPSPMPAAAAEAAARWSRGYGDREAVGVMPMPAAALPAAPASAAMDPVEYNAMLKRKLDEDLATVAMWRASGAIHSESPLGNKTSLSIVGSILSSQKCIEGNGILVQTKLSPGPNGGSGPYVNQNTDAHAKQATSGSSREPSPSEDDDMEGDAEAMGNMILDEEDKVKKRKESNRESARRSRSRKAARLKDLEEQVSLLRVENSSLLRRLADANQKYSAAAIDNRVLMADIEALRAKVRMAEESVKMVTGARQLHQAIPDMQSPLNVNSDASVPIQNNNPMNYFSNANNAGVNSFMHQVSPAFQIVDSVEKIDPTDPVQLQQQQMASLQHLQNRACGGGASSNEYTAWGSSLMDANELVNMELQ
The experiment in a line: protein-binding microarray (RPBM); PBS, 2% BSA, 51.3 ng/ul salmon testes DNA, 50 uM zinc acetate, 200 nM TF, 25 C, 1 h; high values mean tight binding. The conditions noted are these: protein: recombinant; tags: N-terminal polyhistidine and DsRed monomer fusion (pET32a); chain copies: 2; label: CyDye5-dUTP incorporated in the synthesized complementary strand; 3' TTTTT single-stranded linker to array surface; dsDNA, one strand shown. In short, it runs like this:
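The binding signal is fluorescence intensity per feature, in arbitrary units, read on an Axon 4000B scanner. Polyhistidine- and DsRed-tagged transcription factors (N-terminal fusions) from E. coli BL21-CodonPlus were purified on Ni–NTA and applied at 200 nM for 1 h at 25 °C to a double-stranded, BSA-blocked custom Agilent array in buffer with 50 µM zinc acetate.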
Take “ACAAGAGCCAGCGCGGCGTGTGTGCGCGATTTCTCTCTTCCGGAGTCACCTAGTGCAG”: the binding signal was 3210 fluorescence intensity (a.u.). Under “ACAATTTTAATGAAATCGTACATTATACTATATATGTTTTCGGAGTCACCTAGTGCAG” stands 3150 fluorescence intensity (a.u.); under “CGAAATAAGTAATTTACAGGGCTTTCTCTCTCTCGCTCACCGGAGTCACCTAGTGCAG”, 64400 fluorescence intensity (a.u.); under “AATTATGTTTTATAAGACGTTAGCATTTAAACTACAATCCCGGAGTCACCTAGTGCAG”, 55600 fluorescence intensity (a.u.). “TTCCCAAAAGGAGGCCCAATGAGAACTTGTATAGTCCTATCGGAGTCACCTAGTGCAG”: the binding signal was 19500 fluorescence intensity (a.u.).

Turning to “GAAGATAGTACTAACTATATTTTGTAACGGAGAGATTGTTCGGAGTCACCTAGTGCAG”, the binding signal was 4130 fluorescence intensity (a.u.). As for “TCGCCCGCGCCCACTGACACGTGGGGCCCGGCACGTGGGCCGGAGTCACCTAGTGCAG”, the binding signal was 11500 fluorescence intensity (a.u.). Under “AGTTCCTAATATTTCTCAATGTATATATGTACTCATTCCTCGGAGTCACCTAGTGCAG” stands 3800 fluorescence intensity (a.u.); under “ATATATTGACAAGGCAATGACATAGATAGCTAGACATATCCGGAGTCACCTAGTGCAG”, 3190 fluorescence intensity (a.u.); under “ATGCACACACATACAACGAAAACCAGAGATCAACAGGTGCCGGAGTCACCTAGTGCAG”, 45100 fluorescence intensity (a.u.).

“CCACTGGACCATAACTGGGCCCAGCACACAGAAACAAATCCGGAGTCACCTAGTGCAG”: the binding signal is 44700 fluorescence intensity (a.u.). Under “CTCTCCTACAATAGGATGGACTATGTGACGTAGCACAATGCGGAGTCACCTAGTGCAG” stands 7860 fluorescence intensity (a.u.). The same measure for “TGTTTCTTTTCTTCAGACTAGTCACCTACGGTTTACTATTCGGAGTCACCTAGTGCAG”: 3720 fluorescence intensity (a.u.).

“TTGGAATGCTGAAATTATTAGGGGACTATTCAAATTGATGCGGAGTCACCTAGTGCAG”: the binding signal is 39200 fluorescence intensity (a.u.). Under “AGAATTTTGCAGACCGAGGCTTGGCCACCGAGGCGCAAGCCGGAGTCACCTAGTGCAG” stands 3790 fluorescence intensity (a.u.); under “CAACAATACAGTTATTGGTAATTACAAGCTACTAGTATACCGGAGTCACCTAGTGCAG”, 18600 fluorescence intensity (a.u.); under “CCCATGGCGTGCCACTCCGGCGGTCCGGCCGCCACGTCAGCGGAGTCACCTAGTGCAG”, 38500 fluorescence intensity (a.u.). Under “TGGGATGATCAAATGACTGCCACACTGTCATGTTCCTCTGCGGAGTCACCTAGTGCAG” stands 3610 fluorescence intensity (a.u.); under “TCTGACGGGCGATGACGACGACGACGGTGCAAAAGCCTGACGGAGTCACCTAGTGCAG”, 3310 fluorescence intensity (a.u.); under “GTAGCTGTTAAGTTCCATCTCGTCAGCAGCTGCCTGCAGACGGAGTCACCTAGTGCAG”, 3210 fluorescence intensity (a.u.). Regarding “ACACAGCCACGCCCGTACGCAGCTACGTACGCACGCATCACGGAGTCACCTAGTGCAG”, the binding signal is 5670 fluorescence intensity (a.u.). Under “CGTTGCGCACGTACAGCTCACGCTCAAGTCGTACACATTACGGAGTCACCTAGTGCAG” stands 3840 fluorescence intensity (a.u.). The same measure for “AGTACATAATTACGCACATGTGACACACACCACACATACTCGGAGTCACCTAGTGCAG”: 3140 fluorescence intensity (a.u.). As to “ATACGATACCATAGGTATGTCAGCATGATATATATGTACTCGGAGTCACCTAGTGCAG”, the binding signal is 3890 fluorescence intensity (a.u.). On to “TCTGCAAGCACCAACGAGAAGCCACAAATGTTCACATCACCGGAGTCACCTAGTGCAG”, for which the binding signal is 3610 fluorescence intensity (a.u.).

As to “AACAATAACAAGATTAAAATAAACTTCACACGTTGTAATGCGGAGTCACCTAGTGCAG”, the binding signal is 3160 fluorescence intensity (a.u.). Under “CGTGAGCGGGTGGTGGTGGTGATGGCGTTCGCGGTGGCGACGGAGTCACCTAGTGCAG” stands 3520 fluorescence intensity (a.u.); under “CACACAGCCGCCCTTGCCGACCGCCACCGCCGCAACCGCACGGAGTCACCTAGTGCAG”, 3300 fluorescence intensity (a.u.). The same measure for “CATGGCCACGTCCGCCACCTTGCGGATGCCGGAGGGTAAGCGGAGTCACCTAGTGCAG”: 41400 fluorescence intensity (a.u.); for “GCCACACCCACACTGACACACATATACAAGCCAGAGAGATCGGAGTCACCTAGTGCAG”: 3280 fluorescence intensity (a.u.). As to “GCATGCTCTTCTGATCTGTAATCTCAGGCTCTATTACTCTCGGAGTCACCTAGTGCAG”, the binding signal is 3450 fluorescence intensity (a.u.). “ACCTACTAATAACTAGTTAATTGTCTATTGTGCCCCTAGTCGGAGTCACCTAGTGCAG”: the binding signal was 13700 fluorescence intensity (a.u.). Under “TAAATAATTGCCATTGCCATGCTGCCACGTGTCATGGGACCGGAGTCACCTAGTGCAG” stands 49900 fluorescence intensity (a.u.); under “TGTCAGTTGGCGAGGGATGCACTGATGACTATGCTAGTGCCGGAGTCACCTAGTGCAG”, 4860 fluorescence intensity (a.u.). Take “TTAATGCATACTGACAGCTGTTTATGTGCTTCAAATTTACCGGAGTCACCTAGTGCAG”: the binding signal was 4700 fluorescence intensity (a.u.). The same measure for “AAACACTGAAATTTTAGCATCACGAAGTTCTCACCGAGACCGGAGTCACCTAGTGCAG”: 5200 fluorescence intensity (a.u.); for “GCCGAAACGCGAAGTGACAGTGACAAGGGAAGGACGGCCCCGGAGTCACCTAGTGCAG”: 3220 fluorescence intensity (a.u.).

In the case of “TTCTTTTCCCATGGCCTCTGACTATGACATTATTTAAACACGGAGTCACCTAGTGCAG”, the binding signal is 3440 fluorescence intensity (a.u.).

With “AAAACAAATATAGAGGAGACAGCTCATTTTATTTCCTTGACGGAGTCACCTAGTGCAG”, the binding signal is 3340 fluorescence intensity (a.u.). Under “AACCAACGGTCGCTGTTACGCCACGTCACCTCACCGACGCCGGAGTCACCTAGTGCAG” stands 39200 fluorescence intensity (a.u.). Under “AGTCTCTAACTAAACACCATATATCTCTATTAATTACTACCGGAGTCACCTAGTGCAG” stands 16000 fluorescence intensity (a.u.); under “TCCTCCTCTCCTCCACACATCCAGGCAGGCAACACAAGAACGGAGTCACCTAGTGCAG”, 41800 fluorescence intensity (a.u.); under “CTCCGCCGCTGGCCGCCTTGCCTGCTTGAGAGGAGGAGAGCGGAGTCACCTAGTGCAG”, 26800 fluorescence intensity (a.u.).
